This is a sample that favours compounds with a hit; in the whole collection about 9.6% have one here.
HCT116 bCat-KO: primary screen for growth suppressors in beta-catenin knockout HCT116 cells (colon tumor, human). HCT116 beta-catenin knockout viability, CellTiter-Glo, 60 h; stronger effect = lower value. viability, % at 10 µM. hit rate 1.5% among 140,000;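 active = viability at or under a set limit, the compound median less 4 SD, cut at about 6% in these data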;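 note: 0% = Hyamine 1622 control at 20 µM and 100% = untreated cell control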
Lmaj promast: Leishmania major promastigote growth inhibition, primary screen; Leishmania major promastigotes, resazurin fluorescence viability; inhibition, % at 10 µM; hit rate 9% among 200,000; AID 1063, 2008; in the data active = inhibition above about 50%;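 note: promastigotes grown with compound for 44 hours at 28 °C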
HCT116 PTEN-null: growth suppression of PTEN-null HCT116, primary screen, cell-based, CellTiter-Glo; hit rate 1.2% among 140,000; viability, % at 10 µM; AID 827, 2007; HCT116 PTEN-null viability, 60 h; stronger effect = lower value;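 active = viability at or below a set limit, 4 SD under the median of all tested compounds, cut at about 3.7% in these data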;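 note: PTEN knockout HCT116 line with beta catenin targeted HCT116 as companion control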
Autophagy HCS: autophagy modulators in MEF cells, primary screen, imaging, high-content, MEF GFP-LC3 | MEF GFP-LC3 puncta imaging; test concentration mostly 10 µM | calls only at 10 µM (by protocol) | hit rate 0.98% among 190,000 | AID 463193, 2010;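 active = percentage of spot-positive cells more than 3 SD above its plate mean, without a fluorescence outlier flag or 80% toxicity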;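 note: spot-positive cell cutoff set from DMSO-treated cells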
Ins promoter up: insulin promoter activators in MIN6 cells, imaging, high-content screening, mouse beta cells; AID 1625, 2009; z-score at 5 µM; MIN6 insulin promoter-GFP reporter; stronger effect = higher value; hit rate 0.3% among 190,000;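 active = z-score above 3 at 5 µM with at least 500 cells counted in the well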
Insulin prom inh: inhibitors of insulin promoter-driven GFP, primary screen, imaging, TRM-6 cells (human fetal islet line), eGFP reporter, cell count | reporter expression induced with tamoxifen | inhibition, % at 2 µM | hit rate 0.9% among 130,000;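 active = inhibition above the mean plus 3 SD, with well images judged a real hit on visual review, cut at about 60% in these data, passing the limit was not always enough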
Starred values were filed as active, the others as inactive; i = inactive; / = no result shown; + = active, no number.

SMILES | HCT116 bCat-KO | Lmaj promast | HCT116 PTEN-null | Autophagy HCS | Ins promoter up | Insulin prom inh
Brc1ccc(N/N=C(/N=Nc2nn[nH]n2)c2ccccc2)cc1 | / | -0.8 | / | i | 0.33 | /
Oc1c(N=NC(=S)Nc2ccccc2F)c2ccccc2n1Cc1cccc(Cl)c1 | / | 83.0* | / | i | 0.38 | /
Cc1cccc(OCC(=O)Nc2ccc(N3CCN(S(C)(=O)=O)CC3)cc2)c1 | 102.8 | -4.7 | 93.9 | i | 0.07 | 33.3
Cn1c(=O)oc2cc(S(=O)(=O)NCc3ccco3)ccc21 | 97.4 | -10.2 | 101.1 | i | 0.28 | /
Cc1ccc(C(=O)N2CCN3C(=O)c4ccccc4C23c2ccc(Cl)cc2)cc1 (stereo unspecified) | 13.3 | 93.8* | 7.7 | + | -0.62 | -28.6
O=C(OC1CCN(c2ncc(C(F)(F)F)cc2Cl)CC1)c1ccccc1 | 58.3 | -4.2 | 72.5 | i | 0.11 | -6.9
OC(COc1ccc(C2C=CCC2)cc1)CN1CCCCC1 (stereo unspecified) | 67.1 | 97.0* | 69.2 | i | -1.31 | 21.4
CC1C/C(=N/Nc2ccc([N+](=O)[O-])cc2[N+](=O)[O-])CC(C)(C)C1 (stereo unspecified) | 80.3 | 1.7 | 81.4 | i | / | 0.0
Cc1ccsc1-c1nc(-c2ccccc2)c(-c2ccccc2)[nH]1 | 86.7 | 12.4 | 85.2 | i | -0.61 | /
CC(=O)N1CCCc2cc(S(=O)(=O)N3CCc4ccccc4C3)ccc21 | 100.4 | 98.5* | 77.0 | i | 0.57 | -7.7
CCCOC(=O)c1ccc(Oc2cn[nH]c2-c2ccc(O)cc2O)cc1 | / | / | / | / | 0.32 | /
CC(NC(=O)CCc1ccc(S(=O)(=O)NC2CCCCC2)cc1)c1ccccc1 (stereo unspecified) | 83.3 | 95.6* | 83.0 | i | -0.02 | -70.0
O=C(NCCCN1CCN(Cc2ccccc2)CC1)C1CCN(c2nnc(-n3cccc3)s2)CC1 | 62.0 | -3.7 | 57.2 | i | -4.79 | -65.4
CC(O)(CS(=O)(=O)Cc1ccccc1Cl)C(=O)Nc1cccc(C(F)(F)F)c1 (stereo unspecified) | 104.8 | -4.1 | 97.2 | i | / | -75.0
Cc1ccc(CNC(=O)CCc2ccc(S(=O)(=O)NC3CCCCC3)cc2)cc1 | 94.6 | 72.8* | 89.8 | i | 1.41 | -10.0
CCCCC(O)CN1CCC(c2ccccc2)CC1 (stereo unspecified) | 88.5 | 93.1* | 102.9 | i | / | 28.6
Cc1cc2cc(CN(Cc3cccs3)C(=S)NCc3ccco3)c(=O)[nH]c2cc1C | 91.5 | 87.8* | 87.1 | i | -1.23 | -10.5
OC1CCN(Cc2cccc(Oc3ccccc3)c2)CC1 | 93.4 | 100.2* | 88.3 | i | -0.19 | 15.6
O=[N+]([O-])c1ccn(-c2nc(-c3ccccc3)cc(C(F)(F)F)n2)n1 | / | 79.2* | / | i | -1.3 | 33.3
COc1ccc(COc2cc(-c3cccc(OC)c3)nc3ccc(NC(=O)c4ccccc4)cc23)cc1 | 19.5 | 68.4* | 18.6 | i | -0.47 | 15.0
COc1cc(S(=O)(=O)NCc2ccncc2)c(OC)cc1Cl | / | -2.3 | / | i | 0.07 | -114.0
CN(C=C1C(=O)CC(C)(C)CC1=O)CCN1CCNCC1 | 91.8 | -4.4 | 88.0 | i | -0.25 | 17.9
O=C(COC(=O)C1CCN(S(=O)(=O)c2cccs2)CC1)c1ccccc1 | / | -10.6 | / | i | 0.09 | /
COc1ccc(CCNC(=O)CSc2ccccc2)cc1OC | 101.7 | 1.8 | 96.5 | i | 0.04 | -43.8
N#Cc1c(-c2ccccc2)cc(C2CC2)nc1N | 91.8 | -10.4 | 79.2 | i | 1.28 | /
SMILES | HCT116 bCat-KO | Lmaj promast | HCT116 PTEN-null | Autophagy HCS | Ins promoter up | Insulin prom inh
COc1ccc(F)c(CN2CCC(CO)(Cc3cccc(C(F)(F)F)c3)CC2)c1 | / | 83.5* | / | i | -0.14 | /
Cn1c2c(c(=O)n(C)c1=O)C(C(F)(F)F)(C(F)(F)F)N=C(c1ccccc1Cl)N2 | 83.5 | 1.7 | 93.4 | i | / | 21.7
Cc1ccc(-c2csc(=Nc3cccnc3)n2CCCn2ccnc2)cc1C | 50.7 | 94.8* | 43.9 | i | -3.01 | 46.4
COc1ccc(CCNC(=O)C2CCN(S(=O)(=O)c3c(C)noc3C)CC2)cc1OC | 94.1 | 52.5* | 109.3 | i | -0.71 | 65.5*
O=C(N1CCOCC1)N1CCN(CC(O)COc2ccc3ccccc3c2)CC1 (stereo unspecified) | 90.0 | -0.1 | 79.0 | i | 0.37 | 66.7
COc1ccc(/C=C/C(=O)c2ccc3ccccc3c2O)cc1CN1CCOCC1 | 69.3 | 33.6 | 68.5 | i | 0.03 | -2.9
Cc1ccc(NC2CC(=O)N(c3cccc([N+](=O)[O-])c3)C2=O)cc1 (stereo unspecified) | / | -2.9 | / | i | 0.7 | /
COC(=O)COc1cccc(NC(=O)COc2ccccc2)c1 | 96.7 | 90.9* | 104.7 | i | -0.52 | 41.7
O=C(Nc1cccc(C(F)(F)F)c1)OCCN1CCN(Cc2ccccc2)CCC1=O | 70.6 | 4.8 | 60.2 | i | 0.05 | -65.0
Cc1ccc(/C=C2\CCCC3=C2NC(=S)NC3c2ccc(C)cc2)cc1 (stereo unspecified) | 84.4 | 7.8 | 87.6 | i | / | 40.0
O=C(Nc1ccc(NC(=O)c2ccco2)nc1)c1ccco1 | / | -3.4 | / | i | -0.71 | -41.7
Clc1ccc(CNC2CCCC2)c(Cl)c1 | 88.1 | 93.8* | 91.2 | i | -0.07 | -20.0
CCN(Cc1ccccc1)C(c1ccccn1)c1nnnn1C(C)(C)CC (stereo unspecified) | 46.1 | 25.1 | 47.5 | i | / | -25.0
CC1CCCC(NC(=O)COC(=O)CSc2ccc3ccccc3c2)C1C (stereo unspecified) | 95.2 | 55.4* | 99.2 | i | 0.41 | -37.8
Cc1[nH]c2ccccc2c1/C=N/Nc1nc(Nc2ccc(F)cc2)nc(N2CCOCC2)n1 | 5.8* | 99.1* | 3.6* | + | -0.48 | -31.2
Cc1cccc(/N=C/c2sc3ccccc3c2O)n1 | / | / | / | / | 0.03 | /
Cc1nc([N+](=O)[O-])c(Br)n1Cc1ccc(Cl)c(Cl)c1 | / | 100.5* | / | i | -0.88 | -20.0
CC(C)C(=O)Nc1nnc(CCc2nnc(NC(=O)C(C)C)s2)s1 | 95.2 | -5.2 | 99.5 | i | / | 48.6
COC(=O)c1c(C)[nH]c(C)c1-c1cccc([N+](=O)[O-])c1 | / | 20.6 | / | i | -0.58 | 15.4
O=C1OC(Oc2ccccc2)(c2ccccc2)c2ccccc21 (stereo unspecified) | 77.5 | 98.5* | 63.6 | i | -0.37 | /
[O-]/C(=C(\C(=S)Nc1ccc(Cl)cc1)[n+]1ccccc1)c1ccc(OC(F)F)cc1 | / | 6.2 | / | i | -0.69 | /
O=C(Nc1nc(N2C(=O)c3ccccc3C2=O)n(-c2ccccc2)n1)c1ccccc1 | 99.2 | -7.3 | 94.2 | i | 0.67 | 11.1

Assay outcomes from PubChem.
